Screens as filed in PubChem.
Shown are actives, neighbours in structure and some others; about 12% of the full set was active somewhere.
JMJD2A Tudor = blocks the human JMJD2A Tudor domain; Potency, µM (doses to about 114 µM), for the others: at the top dose activity change, negative = inhibition, hits mostly inhibitors; 4.4% of 390,000 active; AID 504339; O75164; AlphaScreen JMJD2A-Tudor / H3K4me3 peptide binding; further: on the % scale 0 is the no-effect control and ±100 the full control effect; nearly all actives have a fitted effect of over 50% in size
Target sequence (O75164 whole entry, looked up, the tested form may be a part): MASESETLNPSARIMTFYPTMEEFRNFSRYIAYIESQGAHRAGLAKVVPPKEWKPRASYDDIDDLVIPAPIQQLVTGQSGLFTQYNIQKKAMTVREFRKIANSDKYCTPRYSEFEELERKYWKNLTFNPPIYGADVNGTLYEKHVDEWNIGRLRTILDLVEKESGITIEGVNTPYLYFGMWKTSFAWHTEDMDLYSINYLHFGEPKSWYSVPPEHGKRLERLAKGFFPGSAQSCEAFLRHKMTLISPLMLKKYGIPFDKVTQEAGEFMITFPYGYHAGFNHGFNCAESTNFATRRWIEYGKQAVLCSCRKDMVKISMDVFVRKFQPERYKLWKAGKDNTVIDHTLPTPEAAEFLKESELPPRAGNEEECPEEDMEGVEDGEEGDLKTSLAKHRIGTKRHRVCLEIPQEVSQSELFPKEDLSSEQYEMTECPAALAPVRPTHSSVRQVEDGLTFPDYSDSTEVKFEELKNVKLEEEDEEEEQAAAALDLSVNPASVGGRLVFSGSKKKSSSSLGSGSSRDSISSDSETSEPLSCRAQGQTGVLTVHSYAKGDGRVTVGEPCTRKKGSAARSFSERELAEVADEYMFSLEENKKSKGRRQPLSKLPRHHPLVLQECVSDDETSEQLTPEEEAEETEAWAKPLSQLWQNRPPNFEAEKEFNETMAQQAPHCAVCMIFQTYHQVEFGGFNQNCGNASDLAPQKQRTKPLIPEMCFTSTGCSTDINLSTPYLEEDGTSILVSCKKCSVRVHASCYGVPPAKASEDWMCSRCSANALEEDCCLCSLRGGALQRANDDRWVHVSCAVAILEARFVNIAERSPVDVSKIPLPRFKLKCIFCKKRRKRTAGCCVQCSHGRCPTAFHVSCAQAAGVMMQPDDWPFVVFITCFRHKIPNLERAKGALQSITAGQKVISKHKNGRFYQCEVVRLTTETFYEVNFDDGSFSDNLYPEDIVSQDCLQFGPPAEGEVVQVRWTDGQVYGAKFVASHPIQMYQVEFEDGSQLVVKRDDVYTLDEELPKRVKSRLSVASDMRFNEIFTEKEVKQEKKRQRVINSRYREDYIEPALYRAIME
Sfp inh = blocks B. subtilis Sfp PPTase activity | 3.5% of 310,000 active | Potency, µM, for inactives: largest response in the series, negative = inhibition, usual class: inhibitors | Q9F4F7 | Biochemical Sfp PPTase activity, qHTS;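 further: the enzyme is Sfp with the accession as filed and its product quenches rhodamine fluorescence; 0% = enzyme reaction without inhibitor and -100% = no enzyme wells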
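Sfp 15 nM + cpd, 15 min RT; start w/ rhodamine-CoA 5 uM, BHQ-2-YbbR 12.5 uM (final); 50 mM Hepes pH 7.6, 10 mM MgCl2, 0.01% NP-40, 0.01% BSA; read 525/598 nm at 0 and 30 min.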
HP1b chromo inh = blocks HP1-beta chromodomain binding to methylated histone tails. AlphaScreen HP1-beta / biotin-H3K9me3 peptide binding. Potency, µM (top dose mostly 114 µM), without a hit: top-dose activity change, negative = inhibition, most hits filed as inhibitors. 0.56% of 390,000 active. AID 540317; further: nearly all actives have a fitted effect of over 70% in size
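HP1-beta protein (50 nM final) preincubated 30 min at room temperature with biotinylated H3(1-18)K9me3 peptide (50 nM) in PBS pH 7.4, 0.01% Tween-20, then compound added for 30 min. AlphaScreen streptavidin donor/nickel chelate acceptor beads (10 ug/mL final), 30 min dark, luminescence read.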
PLK1 PBD block = PLK1 (human) polo-box domain binding inhibition; P53350; 2.8% of 360,000 active; AID 720504; Potency, µM, for inactives: max response, negative = inhibition, hits mostly inhibitors; Plk1 PBD binding of FITC phosphopeptide, fluorescence polarization; further: series mostly up to about 57 µM; on the % scale 0 is the no-effect control and ±100 the full control effect; nearly all actives have a fitted effect of over 65% in size
BAZ2B inh = BAZ2B (human) inhibition | Q9UIF8 | AlphaScreen BAZ2B-H3K14Ac peptide displacement | Potency, µM (top dose mostly 114 µM), for inactives: top-dose activity change, negative = inhibition, most hits filed as inhibitors | 4.4% of 360,000 active | AID 504333; further: on the % scale 0 is the no-effect control and ±100 the full control effect; nearly all actives have a fitted effect of over 60% in size
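AlphaScreen luminescence quantifies BAZ2B engagement of H3K14Ac peptide; the protein and biotinylated peptide are both at 50 nM final, buffer PBS pH 7.4 with 0.01% Tween-20, all steps at room temperature.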
G9a inh = blocks human histone lysine methyltransferase G9a; Q96KQ7; G9a H3K9 monomethylation, AlphaScreen, 2 h; Potency, µM (titrated, usually from 102 µM), for the others: at the highest dose activity, negative = inhibition, actives largely listed as inhibitors; 8.8% of 350,000 active; further: on the % scale 0 is the no-effect control and ±100 the full control effect; nearly all actives have a fitted effect of over 75% in size
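AlphaScreen detection with an anti-monomethyl H3K9 antibody quantified product after a 2 h room-temperature reaction containing 500 nM biotinylated H3K9 peptide, 20 µM SAM and 20 nM enzyme, which had been preincubated 15 min with compound.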
* hit, by the source's call; u = inconclusive; x = no result given; [ ] = another dose, or the depositor's remark. The call rests on the fitted dose curve; in most records, active means well fitted curve in the direction sought with a large enough effect; inconclusive means small, poorly fitted or top-dose-only effect, or another doubt; inactive means no such curve, though single readings can be large; an effect the other way counts as inactive or inconclusive. Potency means the concentration at half of the fitted maximal effect.

SMILES | JMJD2A Tudor | Sfp inh | HP1b chromo inh | PLK1 PBD block | BAZ2B inh | G9a inh
Cc1ccc(OCCOCCOc2cccc3cccnc23)c(Br)c1 | -1.4%[57.1 µM] | -7.7% | u | 26.7µM* | 9.2% | 14.3%
CN(C)c1ccc(C(=O)/C=C/c2ccccc2)cc1 | -4.9% | -27.6% | 33.6% | 1.2% | 0.4% | 2.2%
Nc1nc(N)c2[nH]cnc2n1 | -7.5% | x | 70.8% | -0.3% | x | x
COc1ccc(C(=O)NCC23C=CC(O2)C2C(=O)N(Cc4ccccc4)C(=O)C23)cc1 (stereo unspecified) | -11.3% | u | 44.5% | -2.5% | -6.0% | u
Nc1nc(SCC(=O)NCCC(c2ccccc2)c2ccccc2)n[nH]1 | -16.8% | 6.5% | 36.9% | -7.1% | 4.1% | -4.0%[59 µM]
COC(=O)c1ccc2c(=O)n(CCN3CCOCC3)c(SCC(=O)Nc3ccc(OC)cc3OC)nc2c1 | 44.7µM* | 7.0% | u | 2.3% | -10.2% | 1.2%[59 µM]
COc1ccc(C(=S)N2CCOCC2)cc1OS(=O)(=O)c1ccccc1[N+](=O)[O-] | -29.2% | -29.1% | u | u | -13.0% | 3.16µM*
O=C(CN1CCCC1)Nc1ccc(Cl)cc1C(F)(F)F | u | 1.9% | u | 23.8µM* | x | 6.4%
CCN1CCN(C(=S)NCc2ccc(C)cc2)CC1 | -8.2% | 8.6% | 16.6% | -1.4% | 5.9% | 17.7%[59 µM]
CCc1ccccc1NC(=O)CN1C(=O)c2ccccc2Sc2ncccc21 | -10.3% | x | 23.4% | x | u | -21.5%[59 µM]
Cc1ccc2c(c1)c1c(n2CC(O)CNC(C)(C)C)CCCC1 (stereo unspecified) | 44.7µM* | 11.7% | -12.4% | -6.1% | 44.7µM* | 50.1µM*
O=C(O)CC1NC(=S)N(Cc2ccccc2)C1=O (stereo unspecified) | x | x | x | -9.3% | x | x
Cc1ccc(C(=O)Nc2cc(C)c(OCC(=O)N3CCOCC3)c(C)c2)cc1 | -1.2% | -4.7% | 34.9% | -10.6% | 9.1% | -3.4%[12.7 µM]
Cc1ccc(SCC(=O)Nc2ccc(F)cc2[N+](=O)[O-])cc1C | u | -6.6% | 50.1µM* | -11.1% | 12.6µM* | u
Oc1ccc2ccccc2c1/C=N/c1nccs1 | -13.0%[57.1 µM] | u | -16.7% | 18.9µM* | u | u
COc1ccc(NC(=O)CCCN2C(=O)C3CC=CCC3C2=O)cc1 (stereo unspecified) | -2.9% | 10.4% | 33.8% | -3.8% | -14.5% | 9.0%
O=C(CNC(=O)c1ccco1)OCc1cccc(Cl)c1 | -3.1%[57.1 µM] | 6.0% | 48.3% | -7.8% | 0.0% | 50.1µM*
CC1(C)Cc2sc3c(=O)[nH]c(=S)[nH]c3c2CO1 | u | 28.2µM* | 24.3% | -8.7% | u | x
CC(C)CCN1CN(S(=O)(=O)c2cccs2)c2nc3ccccc3nc21 | -3.8% | -5.0% | 22.9% | -10.6% | 0.5% | 15.8µM*
O=C1CC(/C=C/c2ccc([N+](=O)[O-])cc2)=Nc2ccccc2N1 | -10.3%[11.4 µM] | 22.4µM* | -14.2% | u | u | x
CCOc1ccc(C=C2SC(=O)N(CCN)C2=O)cc1 | x | -8.5% | x | x | x | x
COc1ccc(Cl)cc1NC(=O)CN(C)C(=O)c1ccc2c(c1)OCCO2 | -8.3% | x | 23.8% | 0.3% | 3.8% | 39.8µM*
Cc1ccc(-c2cnn3c(N4CCOCC4)cc(C)nc23)cc1 | 16.8% | 4.4% | 57.7% | -4.6% | 15.0% | 32.7%
CC(/C=C1\SC(=S)N(NC(=O)c2ccc(O)cc2)C1=O)=C\c1ccccc1 | u | 50.1µM* | u | -6.8% | 31.6µM* | u
Cc1cc(C)c(NC(=O)C2CCCO2)c(C)c1NC(=O)C1CCCO1 (stereo unspecified) | -8.9% | 17.0% | 3.7% | 1.1% | 1.7% | 4.9%
SMILES | JMJD2A Tudor | Sfp inh | HP1b chromo inh | PLK1 PBD block | BAZ2B inh | G9a inh
C#CCOc1c(Cl)cc(/C=C2/C(=O)ON=C2C)cc1OC | -3.1% | 56.2µM* | 1.0% | 4.74µM* | -3.0% | 39.8µM*
Cc1cccc(N2CCN(C3CCCCC3NS(=O)(=O)c3ccccc3)CC2C)c1 (stereo unspecified) | 1.9% | 2.4% | 22.0% | -1.1% | -34.6% | 16.2%
O=C(Nc1oc2ccc(Cl)cc2c(=O)c1-c1ccc(F)cc1)c1ccco1 | -1.4% | 14.3% | 37.7% | -10.1% | -11.5% | 3.0%
CN(C(=O)C1Cc2c(-c3ccc(Cl)cc3)ccnc2O1)c1ccccc1 (stereo unspecified) | x | x | x | -5.4% | x | x
CCCCC1=CC2=C(OC(C)=O)C(=O)C(C)(OC(=O)C3CCCC3)C(=O)C2=CO1 (stereo unspecified) | x | -13.1% | x | x | x | x
CC1(C)CC(=O)C(N=Nc2cc(C(F)(F)F)ccc2Cl)=C(O)C1 | -35.2% | 3.9% | 3.8% | -3.8% | u | u
CC(C)(C)c1ccc(/C=N/Nc2cccc(C(=O)O)c2)cc1 | -32.5% | 13.1% | 15.2% | u | -23.8% | 28.2µM*
C[n+]1ccccc1/C=N\O | x | 11.4% | x | x | x | 30.4%[21.5 µM]
CC(C)(CNC(=S)NCCc1ccccc1)CNC(=S)NCCc1ccccc1 | u | -17.3% | -19.0% | -28.4% | u | 10µM*
O=C(O)c1ccc(OCCCCCCOC2CCCCO2)cc1 (stereo unspecified) | u | 15.8% | 12.1% | 26.7µM* | -2.4% | 12.8%
Cc1nc(SCC(=O)Nc2ccc(Cl)cc2[N+](=O)[O-])nc(C)c1C | u | -62.9% | u | u | 44.7µM* | 11.2µM*
Cc1nn(-c2ccccc2)c(OC(=O)c2ccccc2Br)c1S(=O)(=O)c1ccccc1 | -29.8% | x | 15.4% | x | u | -42.5%[59 µM]
COc1ccccc1-c1nc2n(n1)C(c1ccccc1Cl)C(C(=O)Nc1cccnc1)=C(C)N2 (stereo unspecified) | -6.6% | x | 31.4% | x | 1.5% | -39.4%[59 µM]
CCOC(=O)C1=NNC(C(=O)c2ccccc2)C1c1ccc(C)cc1 (stereo unspecified) | -20.3% | 9.8% | 20.0% | 0.9% | -21.1% | -3.0%
Cc1oncc1C(=S)Nc1ccccc1 | -11.3% | -24.8% | -16.1% | 26.7µM* | 3.1% | u
Cc1c(N=C2NC(=O)/C(=C/c3ccc(O)cc3)S2)c(=O)n(-c2ccccc2)n1C | -11.3% | 17.7% | 24.2% | 5.1% | 0.8% | -1.5%[59 µM]
Cc1cccc(NC(=O)CN2c3ccccc3S(=O)(=O)c3ccccc32)c1C | u | x | 6.5% | x | -11.3% | 5.2%[59 µM]
Cc1cc([N+](=O)[O-])ccc1-c1ccc(/C=N/NC(=O)c2ccc(Br)o2)o1 | 7.8% | -6.0% | 45.0% | 6.4% | -24.0% | -0.3%
Cc1cc2c(SCC(=O)Nc3cccc(O)c3)ncnc2s1 | 50.1µM* | x | 5.3%[57 µM] | u | x | x
COc1ccc(-c2cc(OC(=O)c3ccc(Cl)cc3)c3c(C)oc(C)c3c(=O)c2)cc1 | u | x | -0.1% | x | 39.8µM* | u
O=C(Nc1ccc2ccccc2c1)[C@@H]1C[C@H]1[C@@H](NP(=O)(c1ccccc1)c1ccccc1)c1ccccc1 | -27.5% | 17.9% | 22.5% | -2.3% | -33.1% | 50.1µM*
CCOC(=O)NCCOc1ccc(Oc2ccccc2)cc1 | x | -4.2% | x | x | x | x
CC1CCN(C(=O)c2ncn3c2c(=O)[nH]c2cccnc23)CC1 | x | x | x | -1.9% | x | x
